Test results: the supplement of paper PMC13380429
Counter-ions that a name gives are not always drawn. A number with no mark means an inactive call.

The compounds below were run on Vero E6 infected with SARS-CoV-2 (assay: SARS-CoV-2 infection rate relative to infected DMSO; higher = more infection, active = 60 or less). Conditions: 24 h.
`O=C(NC1(c2ccccc2)CC1)c1c(CN2CCC(N3CCCCC3)CC2)c(-c2cccc(C(F)(F)F)c2)nc2cc(Br)ccc12` (0.833333 µM) was tested, and the SARS-CoV-2 infection rate was 112%.
`CN(C)CC/C=C1/c2ccccc2COc2ccc(CC(=O)O)cc21` [Olopatadine hydrochloride (Opatanol)] (10 µM) was tested, and the SARS-CoV-2 infection rate was 111%.
`C=CC(=O)Nc1cc(Nc2nccc(-c3c[nH]c4ccccc34)n2)c(OC)cc1N(C)CCN(C)C` (0.833333 µM) showed an SARS-CoV-2 infection rate of 112%.
For `Nc1nc2ccc(Cl)cc2c2nc(-c3ccco3)nn12` (10 µM), the SARS-CoV-2 infection rate was 108%.
`CCCCCCCCCC(=O)OCCN1CCN(CCCN2c3ccccc3Sc3ccc(C(F)(F)F)cc32)CC1` [fluphenazine-decanoate] (10 µM) gave an SARS-CoV-2 infection rate of 112%.
In the case of `CS(=O)(=O)c1ccc(-c2nnc(/C=C/c3nnc(-c4ccc(C#N)cc4)o3)n2-c2ccccc2Cl)nc1` (10 µM), the SARS-CoV-2 infection rate is reported as 99%.
`CC[C@@H](C)CNCC(=O)N1CCc2sccc2[C@@H]1COc1cccc(C)c1` (10 µM) was tested, and the SARS-CoV-2 infection rate was 58.5% (active).
With `COC(=O)c1cnn(-c2ccc(F)cc2F)c1/C=N/NC(=S)NC(C)(C)C` (10 µM) the SARS-CoV-2 infection rate was 74%.
Compound `Cc1ccc2c(Br)cc(Br)c(OC(=O)c3ccccc3)c2n1` [broxaldine] (0.833333 µM) has an SARS-CoV-2 infection rate of 103%.
`COc1cc(C(=O)NC2CCCNC2)cc(OC)c1OC` (stereo not drawn) [troxipide] (10 µM) was tested, and the SARS-CoV-2 infection rate was 120%.
`Nc1nc(=O)[nH]cc1F` [flucytosine] (10 µM) was tested, and the SARS-CoV-2 infection rate was 107%.
Compound `Oc1ccnc2cc(Cl)ccc12` [chloroxoquinoline] (10 µM) has an SARS-CoV-2 infection rate of 99.5%.
`CN1CCN(c2nc(C3=C(c4c[nH]c5ccccc45)C(=O)NC3=O)c3ccccc3n2)CC1` [sotrastaurin] (10 µM) showed an SARS-CoV-2 infection rate of 119%.
